# PPARg SRC-3 ag = PPARgamma agonists recruiting SRC-3 coactivator, primary screen, biochemical; Peroxisome proliferator-activated receptor gamma (Homo sapiens), P37231; hit rate 0.26% among 200,000; biochemical PPARgamma/SRC-3 coactivator recruitment assay; activation, % at 8 µM; AID 731, 2007; in the data active = activation above about 23%;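 note: 0% = DMSO and 100% = reference agonist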
# Target sequence (P37231 whole entry, looked up): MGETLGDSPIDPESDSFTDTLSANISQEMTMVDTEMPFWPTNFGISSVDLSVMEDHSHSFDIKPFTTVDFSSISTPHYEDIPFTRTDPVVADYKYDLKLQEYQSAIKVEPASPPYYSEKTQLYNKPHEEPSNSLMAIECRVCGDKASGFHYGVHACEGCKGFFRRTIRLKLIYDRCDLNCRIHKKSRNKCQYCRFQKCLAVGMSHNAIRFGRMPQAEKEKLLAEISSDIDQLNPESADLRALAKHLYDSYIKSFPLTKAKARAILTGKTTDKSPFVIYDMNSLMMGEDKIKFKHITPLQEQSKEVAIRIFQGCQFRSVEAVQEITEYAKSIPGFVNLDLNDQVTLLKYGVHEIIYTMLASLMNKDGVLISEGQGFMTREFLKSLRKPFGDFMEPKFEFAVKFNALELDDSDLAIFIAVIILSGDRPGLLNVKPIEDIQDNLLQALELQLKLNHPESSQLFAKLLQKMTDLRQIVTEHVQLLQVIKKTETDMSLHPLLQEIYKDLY
# PPARg SRC-1 ag = PPARgamma agonists recruiting SRC-1 coactivator, primary screen, biochemical | hit rate 0.41% among 200,000 | activation, % at 8 µM | Peroxisome proliferator-activated receptor gamma (Homo sapiens), P37231 | PPARgamma-SRC-1 coactivator recruitment biochemical assay; in the data active = activation above about 19%;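 note: 0% = DMSO and 100% = reference agonist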
# PPARg SRC-2 ag = agonists of PPARg-SRC-2 recruitment, primary screen, biochemical, HTS; PPARgamma LBD-SRC-2 recruitment; activation, % at 8 µM; hit rate 0.34% among 200,000; AID 1032, 2008;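 note: 0% = vehicle and 100% = reference agonist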
# SRC1 TRFRET art = TR-FRET detection interference compounds, primary screen, artefact control for PPARgamma SRC-1 recruitment agonists, biochemical, TR-FRET emission ratio; hit rate 0.34% among 99,000; TR-FRET ratio at 8 µM; TR-FRET detection artefact counter-screen; stronger effect = higher value; in the data active = TR-FRET ratio above about 2300
# TR-FRET SRC-2 ct = TR-FRET signal artefacts, primary screen, artefact control for PPARgamma SRC-2 agonist project, biochemical | TR-FRET artefact counter-screen; stronger effect = higher value | TR-FRET ratio at 8 µM | hit rate 0.4% among 200,000 | AID 1049, 2008; in the data active = TR-FRET ratio above about 2000
# SRC3 TRFRET art = TR-FRET detection interference compounds, artefact control for PPARgamma SRC-3 recruitment agonists, biochemical, TR-FRET ratio; TR-FRET artefact counter-screen, PPARgamma/SRC-3 format; stronger effect = higher value; TR-FRET ratio at 8 µM; hit rate 0.39% among 99,000; AID 1048, 2008; in the data active = TR-FRET ratio above about 2000
# PPARg SRC2 ag = agonists of PPARgamma SRC-2 coactivator recruitment, confirmation, biochemical, HTS. shares compounds with PPARg SRC-3 ag. biochemical SRC-2 recruitment by PPARgamma. activation, % at 8 µM. hit rate 52% among 790. AID 1297, 2008;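 note: 0% = vehicle alone and 100% = reference agonist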
# PPARg SRC1 ag = PPARgamma agonists recruiting SRC-1 coactivator, confirmation, biochemical; PPARgamma–SRC-1 coactivator recruitment biochemical assay; activation, % at 8 µM; AID 1300, 2008; shares compounds with PPARg SRC-3 ag; hit rate 43% among 790; in the data active = activation above about 20%;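 note: 0% = vehicle wells and 100% = reference agonist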
# PPARg SRC3 conf = PPARgamma-driven SRC-3 coactivator recruitment agonists, confirmation, biochemical; shares compounds with PPARg SRC-3 ag; biochemical PPARgamma-SRC-3 coactivator recruitment, agonist mode; activation, % at 8 µM; hit rate 29% among 790; in the data active = activation above about 24%;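 note: 0% = vehicle wells and 100% = reference agonist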
# An asterisk follows results filed as active; . = no result given. Rows were chosen to be rich in hits. Some 0.9% of all compounds tested hit in one or more screens of this group. Cut-off read from the data, not from the text of the source, unless noted: active = activation above about 22%; inactive = the rest.
SMILES,PPARg SRC-3 ag,PPARg SRC-1 ag,PPARg SRC-2 ag,SRC1 TRFRET art,TR-FRET SRC-2 ct,SRC3 TRFRET art,PPARg SRC2 ag,PPARg SRC1 ag,PPARg SRC3 conf
CCCOC1CCCN(C(=O)CCc2nnc(CCCCc3ccccc3)o2)C1 (stereo not given),0,-6,-1,1628,1605,1278,.,.,.
N#Cc1cccc(NC(=O)COC(=O)CCc2nc3ccccc3c(=O)[nH]2)c1,1,5,-11,1907,1597,1589,.,.,.
CCOc1ccccc1-c1n[nH]c(=S)o1,50*,28*,39*,.,2292*,.,43*,30*,28*
O=C(COC(=O)c1sc2ccccc2c1Cl)NC1CCCCC1,5,6,115*,1999,4050*,1619,.,.,.
O=C(O[C@@H]1OC2COC(=O)c3cc(O)c(O)c(O)c3-c3c(cc(O)c(O)c3O)C(=O)O[C@@H]([C@H]1O)[C@@H]2O)c1cc(O)c(O)c(O)c1,10,20,24*,1985,1547,1701,8,7,2
Cc1ccccc1NC(C)C(=O)N/N=C/c1ccccc1OCc1cccc(Br)c1 (stereo not given),0,-2,2,.,1387,.,.,.,.
CCn1ncc(N(C)N)c(Cl)c1=O,1,-9,-4,1725,1362,1642,.,.,.
CCOc1cccc(C(=O)Nc2nnc(-c3ccco3)s2)c1,17,22*,17,.,1945,.,20,17,15
CSc1nc(Sc2ccccc2Cl)c2ccccc2n1,48*,26*,54*,.,2566*,.,34*,22*,24*
CCOc1ccc(S(=O)(=O)c2c(C(=O)c3ccccc3)cnc3cc4c(cc23)OCCO4)cc1,-6,7,-4,2111,1938,2180*,.,.,.
CCn1c(=O)cc(SCC(=O)N2CCN(c3ccccc3F)CC2)c2ccccc21,34*,30*,42*,.,2381*,.,36*,23*,24*
Cc1ccc(/C=N/Nc2ccc3ccccc3n2)o1,16,22*,14,1804,1767,1637,7,1,4
O=C(COc1ccc2ccccc2c1Br)NNC(=O)Nc1ccccc1,26*,21*,28*,.,2408*,.,21,13,14
CC(C)OC(=O)CNc1n[nH]c(=S)[nH]c1=O,74*,113*,129*,5153*,4518*,4653*,106*,78*,71*
CCOC(=O)c1c(C)[nH]c(C)c1C(=O)CSc1nc2ccccc2c(=O)n1-c1ccc(CC)cc1,2,3,6,1883,1617,1640,.,.,.
Nc1c(C(=O)Nc2ccc(Br)cc2)sc2nc(-c3ccco3)ccc12,25,11,23*,.,1930,.,15,13,6
COc1ccc(C(=O)NCc2ccc3c(c2)cc(C)n3C)cc1,2,-3,3,1948,1490,1480,.,.,.
CC(C)OC(=O)C(C)Nc1n[nH]c(=S)[nH]c1=O (stereo not given),45*,71*,66*,3785*,3006*,3327*,98*,74*,64*
OCC#CCSc1nnc(-c2ccc(Br)cc2)o1,6,13,11,.,1717,.,.,.,.
COc1ccc(-c2c3c(nc4sc(C(=O)Nc5ccccc5)c(N)c24)CCC3)cc1,27*,14,26*,.,1922,.,33*,20*,21
COC(=O)c1c(C(=O)OC)c2cc(C)ccn2c1Cl,3,6,9,.,1615,.,.,.,.
Cc1cc2cc(CNC(=O)c3ccc(S(=O)(=O)N4CCOCC4)cc3)ccc2n1C,45*,31*,8,.,2210*,.,35*,29*,19
Cc1cc(=O)oc2cc(OCC(=O)OCC(=O)NC3CC3)ccc12,-3,-5,-8,1790,1431,1714,.,.,.
O=C(O)Cc1cc(C(=O)Nc2ccc(Br)cc2)sc1-c1ccccc1,16,33*,22*,2611*,2211*,2260*,16,15,11
C=CCOc1cccc(C2C(C(=O)c3ccc(C)o3)=C(O)C(=O)N2c2nccs2)c1 (stereo not given),23,24*,32*,.,2025*,.,2,-1,3
SMILES,PPARg SRC-3 ag,PPARg SRC-1 ag,PPARg SRC-2 ag,SRC1 TRFRET art,TR-FRET SRC-2 ct,SRC3 TRFRET art,PPARg SRC2 ag,PPARg SRC1 ag,PPARg SRC3 conf
CC(C)NC(=O)NC(=O)COC(=O)c1ccccc1F,3,0,7,1701,1407,1341,.,.,.
O=C(Nc1nc(-c2cccs2)c(C(=O)C(F)(F)F)s1)c1ccco1,37*,41*,61*,3540*,3022*,3363*,37*,22*,25*
Cc1ccc(-n2c(-c3cccc(C)c3)n[nH]c2=S)cc1,36*,20*,32*,.,1998*,.,30*,22*,21
NC(=O)C(=O)N/N=C/c1cccc(C(F)(F)F)c1,-2,4,4,1590,1759,1322,.,.,.
C/C(N)=C(/C#N)C(=O)CSc1cc(C)c2cc(C)cc(C)c2n1,3,-4,-3,1914,1480,1618,.,.,.
O=C1CC(c2ccccc2Cl)=NN(c2ncnc3ccccc23)C1=O,4,6,1,1841,1803,1506,.,.,.
CN(CCCNC(=O)CSc1cc(=O)n(C)c2ccc(Cl)cc12)Cc1ccccc1,46*,51*,58*,3259*,2374*,3068*,40*,24*,24
CCOc1ccc(-c2n[nH]c(=S)o2)cc1,6,16,6,2049,1808,1733,.,.,.
COc1ccc(C)cc1S(=O)(=O)N(C)CC(=O)N1CCN(c2ccccc2)CC1,0,2,6,2083,1662,1584,.,.,.
CC(C)c1c(C#N)c(N)nc(SCC(=O)c2cc3ccccc3oc2=O)c1C#N,-6,8,10,1872,1505,1619,.,.,.
O=[N+]([O-])c1cc(Cc2ccccc2)cc(C=Nc2ccc(N3CCOCC3)cc2)c1O,39*,51*,65*,3128*,2504*,2652*,22,17,17
CC(=O)CSc1nc(-c2cccs2)c(C#N)c(=O)[nH]1,17,16,26*,2767*,2150*,2268*,31*,20*,20

# Screening data (PubChem)
